A selection: hits, their analogues and other compounds. The true share with any hit is near 3.7%.
PfHsp90 yeast 2 – growth inhibition of PfHsp90-expressing yeast, primary screen, antimalarial PfHsp90 inhibitor project, S. cerevisiae, BacTiter-Glo luminescence, single point, set 2; BacTiter-Glo ATP, 48 h; yeast lacking PDR1 and PDR3 efflux regulators; inhibition, % at 9.4 µM; 310,000 compounds, 0.32% hits; AID 504621, 2011;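 active means every replicate shows inhibition above about 80%, whatever the replicate mean, limit read from the data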;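 further: 0% = DMSO neutral controls and 100% = 20 µM radicicol positive controls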
V-ATPase pHluor – regulators of yeast V-ATPase proton pumping, primary screen, pHLuorin cytosolic pH fluorescence; S. cerevisiae; response, % at 10 µM; 350,000 compounds, 0.37% hits; in the data active means response mostly above about 7.3%, no sharp cut-off; inactive means mostly below about 5.4%; further: actives read high
TIM10 inh – growth inhibitors of isogenic TIM10 control yeast, primary screen, counter-screen for tim10-1 yeast inhibitor project, luminescence, uHTS | S. cerevisiae TIM10 strain growth, BacTiter-Glo luminescence, 24 h | inhibition, % at 10 µM | 330,000 compounds, 1.4% hits | AID 463195, 2010;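 active means inhibition of 40% or more at the single tested concentration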;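 further: wild-type TIM10 isogenic control strain grown at permissive 25 °C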
tim10-1 inh – growth inhibitors of tim10-1 mutant yeast, primary screen, luminescence, uHTS; S. cerevisiae tim10-1 ts strain growth, BacTiter-Glo, 24 h; inhibition, % at 20 µM; 330,000 compounds, 2.2% hits;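 active means inhibition of at least 40%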;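 further: mutant grown at 25 °C; 0% = DMSO wells with yeast and 100% = wells holding no yeast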
tim23-1 inh – growth inhibitors of tim23-1 mutant yeast, primary screen, luminescence, uHTS | S. cerevisiae tim23-1 growth, BacTiter-Glo luminescence, 24 h | inhibition, % at 20 µM | 330,000 compounds, 1.3% hits;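 active means growth inhibition of the mutant yeast at or above 50%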;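 further: temperature-sensitive mutant grown at 25 °C; plate controls were DMSO-treated mutant yeast for no effect and medium wells lacking yeast for full effect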
tim23-1 confirm – tim23-1 mutant yeast growth inhibitors, confirmation, luminescence, single concentration; shares compounds with tim23-1 inh; S. cerevisiae tim23-1 growth, BacTiter-Glo luminescence, 24 h; inhibition, % at 20 µM; 4,400 compounds, 83% hits; AID 463218, 2010;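 active means inhibition above about 39% in either of two replicate wells at 20 µM, limit read from the data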;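 further: temperature-sensitive tim23-1 mutant grown at 25 °C; 0% = DMSO wells with yeast and 100% = medium wells without yeast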
An asterisk follows results filed as active; . = not tested or not shown.

SMILES	PfHsp90 yeast 2	V-ATPase pHluor	TIM10 inh	tim10-1 inh	tim23-1 inh	tim23-1 confirm
O=C(NNC(=S)NCc1ccc(Cl)cc1)c1ccc(Br)o1	1	0	17	9	1	.
CC1=C(C(=O)N2CCCCC2)C2(CCC(C)CC2)OC1=O (stereo not given)	-10	-2	16	14	21	.
Cc1cc(C)cc(NS(=O)(=O)c2ccc(-c3cnc(C4CC4)o3)cc2)c1	-3	-1	-35	32	28	.
COc1cc2cncc(Cc3ccc(Cl)cc3)c2cc1OC	-5	4	-3	15	57*	49*
CCSc1sccc1C1C(C#N)=C(N)N(c2cccnc2)C2=C1C(=O)CC(C)(C)C2 (stereo not given)	-1	-1	3	31	21	.
COc1ccc(C(=O)Nc2nc3ccccc3[nH]2)cc1	31	-2	24	-38	60*	61*
CCCCn1c(C23CC4CC(CC(C4)C2)C3)n[nH]c1=S	1	-2	36	33	53*	50*
Cc1ccc(S(=O)(=O)N2CCOCC2)cc1NC(=O)COC(=O)CCOc1ccc(C(C)(C)C)cc1	-3	4	11	24	21	.
O=c1c2cc(N3CCOCC3)ccc2[nH]c(=S)n1CCCN1CCCCCC1	12	-2	-12	23	5	.
O=C(O)CN1C(=O)c2cccc(Oc3ccc(Cl)cc3)c2C1=O	.	-4	-9	17	9	.
NNc1ccc2c(C(F)(F)F)cc(C(F)(F)F)nc2n1	-30	2	18	25	24	.
Fc1cccc(NC(=S)NNc2ccccc2)c1	2	-1	18	13	59*	-18
Cc1cccc(Nc2nc(-c3sc(C)nc3C)cs2)c1	-8	4	36	23	43	.
CCOc1cc(/C=C2/C(=O)ON=C2C)ccc1OCc1ccccc1	.	.	21	30	33	.
Cc1ccc2nc(NC(=O)c3ccc(-c4nc5ccccc5s4)s3)sc2c1	0	0	6	7	8	.
Oc1c(Br)cc(Br)cc1CNc1cnc2ccccc2c1	-1	-1	-3	38	72*	65*
O=S(=O)(c1ccccc1)c1cnn(-c2ccccc2)c1-c1ccc(F)cc1	-17	-5	20	33	30	.
Cc1ccc(C(C[N+](=O)[O-])c2c(N)n(C)c(=O)n(C)c2=O)cc1 (stereo not given)	108*	1	24	36	54*	64*
Clc1cccc(Cl)c1C1Nc2cccc3cccc(c23)N1	-6	1	30	29	53*	75*
O=C(CSc1ccc(Cl)cc1)N1N=CCC1c1ccccc1 (stereo not given)	-16	1	16	13	12	.
COc1ccc(-n2ccnc(SCC(=O)NC3CCCC3)c2=O)cc1	-7	-6	10	19	5	.
COc1ccccc1/C=C1\C(=O)Nc2ccccc21	-20	4	35	31	62*	46*
CC(=O)c1c(O)c(C)c(-c2ccccc2)n(-c2ccccc2)c1=O	34	-3	24	33	56*	43*
Cc1cccc(NC(=O)c2cnn(-c3ccc(F)cc3)c2C2CCNCC2)c1C	7	2	-5	-4	-2	.
COc1ccc(C2CC(c3ccccc3)=NN2C(=S)Nc2ccccc2)cc1 (stereo not given)	16	3	29	26	19	.
SMILES	PfHsp90 yeast 2	V-ATPase pHluor	TIM10 inh	tim10-1 inh	tim23-1 inh	tim23-1 confirm
Cc1ccc(S(=O)(=O)/C(C#N)=C/c2c(Oc3ccc(Cl)cc3)nc3c(C)cccn3c2=O)cc1	.	.	-12	2	50*	24
COc1cc(/C=C/c2ccc(O)cc2)cc(OC)c1	21	-1	19	26	51*	28
C=CCn1cccc(C(=O)Nc2ccc(Cl)cc2)c1=O	-32	-1	18	22	53*	21
Nc1ccc2nc(SCc3cccc(F)c3)sc2c1	-21	-1	25	-22	57*	46*
COc1ccc(-c2csc(NC(=O)CC(C)C)n2)cc1	5	2	39	10	6	.
COc1cccc(-c2cc(C(=O)N3CCOCC3)no2)c1	-78	0	-12	-4	5	.
Cn1cc([C@@H]2C[C@H]3CN(Cc4cccc(Cl)c4)C(=O)[C@]34CCCN24)c2ccccc21	7	-4	25	19	18	.
Cc1ccc(-c2nnc(N3CCN(C(=O)CN4C(=O)c5ccccc5C4=O)CC3)c3ccccc23)cc1	-6	-1	-13	9	-28	.
O=C(COC(=O)CCN1C(=O)C2CC=CCC2C1=O)Nc1ccc(Cl)cc1F (stereo not given)	6	-4	5	3	23	.
Cc1ccc(CN2CCN(/N=C/c3cc(Br)cc(Br)c3O)CC2)cc1	22	5	12	25	59*	59*
Cc1nc2scc(C)n2c(=O)c1S(=O)(=O)Nc1ccc(N2CCOCC2)cc1	-20	0	-3	-2	71*	47*
O=C(Nc1ccccc1F)c1cc(S(=O)(=O)N2CCOCC2)ccc1N1CCOCC1	-7	3	-6	6	14	.
O=C(O)c1cccc(NC(=O)c2ccccc2NC(=O)c2cccc([N+](=O)[O-])c2)c1	-2	6	-9	-7	-3	.
Brc1cccc(-c2n[nH]c(-c3ccccc3)n2)c1	-38	2	23	24	69*	48*
Cc1nc2c(n1C1CCCCC1)C(=O)c1ccccc1C2=O	-58	7	25	34	51*	40*
C/C(=N\Nc1ccc(Cl)cc1)c1ccncc1	9	0	22	28	54*	-15
Clc1cc2cccnc2c2ncccc12	3	-2	14	9	65*	39
Cn1cncc1C#Cc1c(C=O)n(C)c2ccccc12	18	5	39	37	67*	62*
COc1ccccc1C(C(C(=O)c1ccccc1)N1CCOCC1)N1CCOCC1 (stereo not given)	.	2	.	.	.	.
Cc1c(CN(C)C(=O)C2CCC(=O)N(Cc3ccccc3F)C2)[nH]c2ccccc12 (stereo not given)	.	1	.	.	.	.
Cc1ccc(S(=O)(=O)NCC(=O)OCCOc2cccc(Cl)c2)cc1	-18	1	15	37	51*	44*
C/C(=N\Nc1nc(C)cc(-c2ccccc2)n1)c1ccc(F)cc1	-5	3	1	5	5	.
CC(C)CCNC(=O)COc1ccc(N(C)S(=O)(=O)c2ccc(F)cc2)cc1	-8	2	-1	10	30	.
CCCC(C)C(=O)Nc1nnc(CCc2ccccc2)s1 (stereo not given)	-19	-1	6	21	35	.
FC(F)(F)c1cc(Nc2ccccc2)nc(-c2ccccn2)n1	9	5	35	22	51*	34

Assay outcomes deposited in PubChem BioAssay by several laboratories.
